We go through four compounds from PubChem BioAssay.

The source made the active and inactive calls. Unless noted, how the calls were made is not given here.

The subject of experiment [1] is Wnt5a (protein binding on small-molecule microarray). Put plainly: Wnt5a binders on small-molecule microarray, primary screen, biophysical, 635/667 nm fluorescence (AID 1142).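 Further: fluorescence read at 667 nm with signal to noise per printed feature.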 Conditions: 635 nm fluorescence, higher = more signal.
Experiment [2] is described as follows: cell viability in Huh7 cells, primary screen, cytotoxicity control for HCV replication inhibitor project, CellTiter-Glo luminescence, basal, 48 h (AID 1143).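 Further: Huh7 hepatoma cells carrying a hepatitis C replication reporter with no stimulus; test concentration not given here.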 Conditions: Huh7 HCV replicon, higher = more signal, called active from +8 up or from −8 down.
Experiment [3] in a line: P. aeruginosa biofilm formation inhibitors, primary screen, PAO1 strain, BacTiter-Glo luminescence, LB-PBS (AID 1144). As to conditions: 12 h, higher = more signal.
The nature of experiment [4]: CREB reporter modulators without forskolin, primary screen, cell-based, PC12, CRE-LacZ reporter, unstimulated (AID 1145). As to conditions: no forskolin, luminescence, 4.5 h, higher = more signal, called active from +8 up or from −8 down.
Experiment [5] in a line: CREB reporter modulators under forskolin, primary screen, cell-based, PC12, CRE-LacZ reporter, forskolin-stimulated (AID 1146).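 Further: PC12 cells with 6xCRE LacZ reporter stimulated by forskolin 10 µM; beta-galactosidase reporter signal reflecting CREB driven transcription.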 Conditions: luminescence, 4.5 h, higher = more signal, called active from +8 up or from −8 down.
Experiment [6] addresses Streptavidin (Streptomyces avidinii) (UniProt P22629). Briefly: streptavidin binders on small-molecule microarray, primary screen, artefact control for SMM compound annotation, biophysical, 635/667 nm fluorescence (AID 1147).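 Further: signal reflects streptavidin binding to arrayed compounds as a control protein.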 As to conditions: streptavidin binding, higher = more signal.
Experiment [7] can be described thus: small-molecule binders of probe aInhba, primary screen, biochemical, small-molecule microarray, 635/667 nm fluorescence (AID 1148).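 Further: score merges 667nm spot fluorescence with signal-to-noise for antibody binding to printed compounds.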 Conditions: higher = more signal.
Experiment [8] has as its target Torsin-1A (Homo sapiens) (UniProt O14656). Briefly: torsin A binders from cell lysate, primary screen, small-molecule microarray, wild-type, 635/667 nm (AID 1149). Conditions: COS7 hTOR1A-WT lysate, 635 nm fluorescence, higher = more signal.
Experiment [9] shares this target. Put plainly: small-molecule binders of mutant TOR1A in lysate, primary screen, cell lysate, small-molecule microarray, COS7 lysate, 635/667 nm fluorescence (AID 1150).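 Further: score pools 667 nm emission and signal to noise measuring lysate protein binding.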 Conditions: COS7 hTOR1A mutant lysate, 635 nm fluorescence, higher = more signal.
Experiment [10] concerns Sonic hedgehog protein (Shh). Put plainly: small-molecule binders of Shh protein, primary screen, biochemical, small-molecule microarray, 635/667 nm fluorescence (AID 1151).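 Further: Shh protein binding to compounds spotted on small-molecule microarray slides; score combines spot fluorescence intensity with signal-to-noise across triplicate slides.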 Conditions: small-molecule microarray binding, 635 nm fluorescence; higher = more signal.
Experiment [11] in a line: E. coli DRC41 culture turbidity changes, primary screen, E. coli filamentation inducer project, strain DRC41, OD650, 48 h (AID 1152).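 Further: E. coli MC1000 strain DRC41 lacking acrAB efflux pump and sulA.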 Conditions: E. coli DRC41 (acrAB sulA), higher = more signal, called active from +8 up or from −8 down.
Experiment [12] in a line: small-molecule binders of probe aLefty1, primary screen, biochemical, small-molecule microarray, 635/667 nm fluorescence (AID 1153).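 Further: score merges spot fluorescence with signal-to-noise ratio from the scanned slide images.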 Conditions: higher = more signal.
The nature of experiment [13]: PSAC antagonists in infected red cells, primary screen, cell-based, P. falciparum Indochina, OD700, 1 h (AID 1154). As to conditions: P. falciparum Indochina infected RBC osmotic lysis, higher = more signal, called active from +8 up or from −8 down.
The nature of experiment [14]: PSAC antagonists in infected red cells, primary screen, cell-based, P. falciparum Indochina, OD700, 2 h (AID 1155).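 Further: lysis reports solute entry through the parasite surface anion channel PSAC; channel blockers reduce lysis of infected cells.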 As to conditions: P. falciparum Indochina infected erythrocytes, osmotic lysis OD700; higher = more signal, called active from +8 up or from −8 down.
A short description of experiment [15]: osmotic lysis modulators in infected erythrocytes, primary screen, PSAC antagonist project, cell-based, P. falciparum Indochina, OD700, 3 h (AID 1156). Conditions: higher = more signal, called active from +8 up or from −8 down.
A short description of experiment [16]: PSAC antagonists in infected red cells, primary screen, cell-based, P. falciparum Indochina, OD700, 18 h (AID 1157). As to conditions: P. falciparum Indochina infected erythrocytes, osmotic lysis OD700, 18 h; higher = more signal, called active from +8 up or from −8 down.
Experiment [17] can be described thus: modulators of S6 phosphorylation in cells, primary screen, cell-based, A549, cytoblot, luminescence, serum-stimulated (AID 1158).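 Further: serum-stimulated A549 lung adenocarcinoma cells; signal is phosphorylated S6 detected by cytoblot immunostaining with HRP secondary.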 Conditions: A549 phospho-S6 cytoblot, 5 h, higher = more signal.
The target of experiment [18] is NADPH oxidase 2 (Homo sapiens) (UniProt P04839). Briefly: NOX2-dependent H2O2 signal modulators, primary screen, NOX inhibitor project, cell-based, HEK293-NOX2, PMA-stimulated, Amplex Red fluorescence (AID 1159). Further: test concentration not given here. Conditions: 45 min, higher = more signal, called active from +8 up or from −8 down.
Experiment [19] addresses NADPH oxidase 4 (Homo sapiens) (UniProt Q9NPH5). Briefly: NOX4-dependent H2O2 signal modulators, primary screen, NOX inhibitor project, cell-based, HEK293-NOX4, tetracycline-induced, Amplex Red fluorescence (AID 1160). Conditions: 45 min, higher = more signal, called active from +8 up or from −8 down.
The target of experiment [20] is NADPH oxidase 5 (Homo sapiens) (UniProt Q96PH1). Briefly: NOX5-dependent H2O2 signal modulators, primary screen, NOX inhibitor project, cell-based, HEK293-NOX5, Amplex Red fluorescence (AID 1161). Conditions: HEK293-NOX5, ionomycin, 45 min, higher = more signal.
Chain of NADPH oxidase 5 (Homo sapiens) (Q96PH1 whole entry, looked up): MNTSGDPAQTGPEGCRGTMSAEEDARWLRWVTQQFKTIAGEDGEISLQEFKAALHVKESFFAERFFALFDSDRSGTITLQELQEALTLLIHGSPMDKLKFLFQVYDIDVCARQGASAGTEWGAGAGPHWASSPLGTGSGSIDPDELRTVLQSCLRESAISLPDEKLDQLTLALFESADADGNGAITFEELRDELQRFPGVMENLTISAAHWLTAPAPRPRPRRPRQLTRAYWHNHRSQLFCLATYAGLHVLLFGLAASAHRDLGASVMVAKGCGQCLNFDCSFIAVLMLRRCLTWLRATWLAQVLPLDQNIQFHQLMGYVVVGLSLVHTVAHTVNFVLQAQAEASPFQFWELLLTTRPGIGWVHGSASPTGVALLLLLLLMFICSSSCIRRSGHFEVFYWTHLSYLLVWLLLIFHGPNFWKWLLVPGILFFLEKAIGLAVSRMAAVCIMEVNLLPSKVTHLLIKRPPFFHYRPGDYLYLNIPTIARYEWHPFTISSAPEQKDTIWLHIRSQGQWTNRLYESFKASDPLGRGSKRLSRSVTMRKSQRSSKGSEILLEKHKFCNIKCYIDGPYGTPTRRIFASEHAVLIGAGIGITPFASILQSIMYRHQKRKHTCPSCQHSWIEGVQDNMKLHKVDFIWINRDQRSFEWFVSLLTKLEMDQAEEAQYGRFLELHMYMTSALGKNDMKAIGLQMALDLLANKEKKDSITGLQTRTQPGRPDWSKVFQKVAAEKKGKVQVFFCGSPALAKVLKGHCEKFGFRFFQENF

Chain of NADPH oxidase 4 (Homo sapiens) (Q9NPH5 whole entry, looked up): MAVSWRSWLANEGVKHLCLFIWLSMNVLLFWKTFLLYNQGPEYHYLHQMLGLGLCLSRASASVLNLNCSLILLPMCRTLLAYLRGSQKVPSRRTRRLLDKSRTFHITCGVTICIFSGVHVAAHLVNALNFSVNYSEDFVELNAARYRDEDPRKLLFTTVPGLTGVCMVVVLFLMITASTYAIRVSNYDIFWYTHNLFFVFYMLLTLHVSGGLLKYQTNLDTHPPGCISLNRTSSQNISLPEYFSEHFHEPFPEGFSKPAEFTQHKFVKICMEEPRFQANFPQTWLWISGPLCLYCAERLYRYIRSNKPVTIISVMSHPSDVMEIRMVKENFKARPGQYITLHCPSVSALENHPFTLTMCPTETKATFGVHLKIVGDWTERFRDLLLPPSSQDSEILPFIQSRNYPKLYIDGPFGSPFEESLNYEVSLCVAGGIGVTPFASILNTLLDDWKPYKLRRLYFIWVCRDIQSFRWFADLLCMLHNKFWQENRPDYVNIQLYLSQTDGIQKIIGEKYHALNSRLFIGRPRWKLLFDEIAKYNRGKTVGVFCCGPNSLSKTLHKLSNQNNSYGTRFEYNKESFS
Chain of Torsin-1A (Homo sapiens) (O14656 whole entry, looked up): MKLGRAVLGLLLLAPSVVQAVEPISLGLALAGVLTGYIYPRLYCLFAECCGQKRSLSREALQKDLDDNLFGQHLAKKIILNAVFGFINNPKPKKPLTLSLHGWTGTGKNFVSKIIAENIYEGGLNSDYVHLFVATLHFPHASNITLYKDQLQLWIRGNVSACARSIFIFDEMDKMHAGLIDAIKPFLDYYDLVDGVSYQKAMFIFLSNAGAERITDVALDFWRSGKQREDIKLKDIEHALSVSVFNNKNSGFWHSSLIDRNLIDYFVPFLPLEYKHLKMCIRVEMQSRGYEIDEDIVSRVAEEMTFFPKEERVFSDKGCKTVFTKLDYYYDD
Chain of Streptavidin (Streptomyces avidinii) (P22629 whole entry, looked up): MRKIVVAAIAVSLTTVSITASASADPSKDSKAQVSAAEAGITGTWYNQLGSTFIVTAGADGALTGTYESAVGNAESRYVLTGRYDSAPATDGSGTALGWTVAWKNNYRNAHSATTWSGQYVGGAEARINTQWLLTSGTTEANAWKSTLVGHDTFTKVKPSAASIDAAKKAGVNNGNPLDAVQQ
Chain of NADPH oxidase 2 (Homo sapiens) (P04839 whole entry, looked up): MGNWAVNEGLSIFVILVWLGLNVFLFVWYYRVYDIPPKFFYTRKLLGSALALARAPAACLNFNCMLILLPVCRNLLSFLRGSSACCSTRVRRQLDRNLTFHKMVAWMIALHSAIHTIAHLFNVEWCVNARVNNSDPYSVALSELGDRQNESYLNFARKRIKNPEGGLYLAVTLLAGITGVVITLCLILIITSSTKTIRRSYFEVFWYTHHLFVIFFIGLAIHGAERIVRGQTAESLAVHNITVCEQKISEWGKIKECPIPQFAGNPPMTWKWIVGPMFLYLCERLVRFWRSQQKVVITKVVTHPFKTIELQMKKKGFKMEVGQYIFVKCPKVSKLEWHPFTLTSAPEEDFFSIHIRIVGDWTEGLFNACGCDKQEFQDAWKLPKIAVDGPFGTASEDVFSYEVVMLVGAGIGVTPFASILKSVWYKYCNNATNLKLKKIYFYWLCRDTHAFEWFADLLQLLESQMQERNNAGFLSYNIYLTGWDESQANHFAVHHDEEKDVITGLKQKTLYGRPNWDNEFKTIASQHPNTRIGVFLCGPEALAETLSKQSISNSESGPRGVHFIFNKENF

With `CC(C)c1ccc(NN2C(C(O)c3ccc(C#N)cc3)C=CC3C(=O)N(c4ccccc4)C(=O)C32)cc1` (stereo not given), the composite z-score was 0.248 in [1]; 1.96 in experiment [6]; 0.41 in experiment [7]; 0.0628 with Torsin-1A (Homo sapiens) [8]; 0.579 with Torsin-1A (Homo sapiens) [9]; -0.163 in experiment [10]. Further, in [12], the composite z-score was found to be 0.418. In addition, the z-score in experiment [2] was -0.687 (inactive); in experiment [3], -0.803 (inactive); in experiment [4] it was 0.812 (inactive); in [5] it was 0.802 (inactive); in [11] it was -1.6 (inactive); in [13], 15.4 (active). In addition, the z-score in experiment [14] was 2.64 (inactive); in experiment [15] it was 0.567 (inactive); in experiment [16] it was 1.27 (inactive); in experiment [17] it was -1.05; in experiment [18], -1.46 (inactive); in [19], -3.24 (inactive). Further, the z-score in [20] is -2.38.

For `CC[C@@H]1C=C(C(=O)O)[C@H](c2ccccc2)N1S(=O)(=O)c1ccc(C)cc1`, the composite z-score in experiment [1] is 0.0651; in experiment [6], 0.0128; in experiment [7], -0.197; with Torsin-1A (Homo sapiens) [8], 0.474; in the experiment with Torsin-1A (Homo sapiens) [9], 0.518; in experiment [10], -0.313. The same compound displayed a composite z-score in experiment [12] of -0.0984. For the same compound, the z-score in [2] is -0.272 (inactive); in [3] it was 0.853 (inactive); in [4], -0.676 (inactive); in experiment [5], -0.0818 (inactive); in [11], -1.24 (inactive); in [13] it was 1 (inactive). Moreover, the z-score in [14] was 0.72 (inactive); in [15] it was -0.393 (inactive); in experiment [16], 0.512 (inactive); in experiment [17], -0.265; in experiment [18] it was 0.848 (inactive); in experiment [19], -0.114 (inactive). This compound also yielded a z-score in experiment [20] of -0.978.

`C=CC[C@@H](OC(=O)Nc1ccc(SC)cc1)c1ccc(O)c(F)c1`: the composite z-score in experiment [1] is 0.175; in [6] it was -0.192; in experiment [7] it was -0.0468; in the experiment with Torsin-1A (Homo sapiens) [8] it was 0.26; with Torsin-1A (Homo sapiens) [9] it was 0.163; in experiment [10], 1.87. The composite z-score in [12] was -0.0573. Besides, the z-score was -0.77 (inactive) in experiment [2]; -1.57 (inactive) in [3]; 9.49 (active) in [4]; 3.13 (inactive) in [5]; 0.959 (inactive) in experiment [11]; 24.1 (active) in experiment [13]. Moreover, the z-score in [14] was 6.56 (inactive); in experiment [15] it was 1.9 (inactive); in [16] it was 1.04 (inactive); in experiment [17], 0.42; in experiment [18], -5.77 (inactive); in experiment [19], -2.85 (inactive). For the same compound, the z-score in experiment [20] was -3.25.

Consider `CC(=O)NCCCC[C@@H]1NC(=O)[C@@H]2C[C@H](C(=O)NCCCCCN)[C@H](c3cccc(OCCO)c3)N2C1=O`, for which the composite z-score is 0.698 in [1]; 1.37 in experiment [6]; -0.19 in experiment [7]; 0.738 in the experiment with Torsin-1A (Homo sapiens) [8]; -0.0879 with Torsin-1A (Homo sapiens) [9]; 1.66 in experiment [10]. This compound also displayed a composite z-score in experiment [12] of -0.22. The z-score was -0.804 (inactive) in [2]; -1.02 (inactive) in [3]; -1.34 (inactive) in experiment [4]; -0.892 (inactive) in experiment [5]; 2.26 (inactive) in experiment [11]; 2.03 (inactive) in experiment [13]. The z-score was -0.543 (inactive) in [14]; 1.98 (inactive) in experiment [15]; -1.27 (inactive) in [16]; 4.55 in experiment [17]; 1.14 (inactive) in experiment [18]; 1.06 (inactive) in experiment [19]. The z-score in experiment [20] came out at 1.74.
